Source: PubChem BioAssay (National Center for Advancing Translational Sciences (NCATS))
Hits are enriched below; roughly 5.7% of the tested compounds scored in any of these assays.
GLP-1R agonist: GLP-1 receptor (human) agonism; HEK293 GLP-1R CRE-luciferase, luminescence, 4-6 h; cells express a hypersensitive GLP-1R form; Potency, µM (titrated, usually from 45.6 µM), usual class: activators; 0.007% of 380,000 active; AID 624172
D3 ag: activates the human D3 dopamine receptor | P35462 | D3R DiscoveRx beta-arrestin cells, luminescence, 90 min | max activation, % | 0.58% of 410,000 active | AID 652048; in the data active means max activation above about 30%
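Cells at 1500/well, incubated overnight, then treated with pinned compounds (dopamine as control) for 90 min at 37 degrees C. DiscoveRx reagent added for 30 - 60 minutes at room temperature; luminescence read.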
GLP1R cytotox: cytotoxic in the GLP-1 receptor inverse agonist counter-screen. AID 624418. HEK293 cAMP-luciferase reporter cells, luminescence, 24 h. Potency, µM (top dose mostly 38.3 µM), usual class: inhibitors. 0.13% of 410,000 active;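 further: loss of luciferase light is scored as toxicity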
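Here, cytotoxicity is scored as loss of luminescence. The MLSMR collection was tested on cells seeded in medium containing 10% Nu serum, with a 24 hr compound exposure preceded by 12 hours of culture.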
DRD3 antagonist: antagonists of human D3 dopamine receptor; D3R cells, DiscoveRx beta-arrestin luminescence, antagonist mode; hits give low values; max response, negative = inhibition, %; 2.5% of 360,000 active; AID 652054; in the data active means max response below about -50%; inconclusive means no clear call, values can overlap the other calls
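Cells plated overnight at 1500 cells/well, then exposed to library compounds with dopamine controls for 90 minutes at 37 degrees C. DiscoveRx reagent added for 30–60 minutes at room temperature; luminescence read, quantitative HTS format.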
GLP1R inv ag: GLP-1 receptor (human) inverse agonism | P43220 | HEK293 GLP-1R CRE-luciferase, luminescence, 24 h; GLP-1R form is constitutively active | Potency, µM (top dose mostly 38.3 µM), hits mostly inhibitors | 1.6% of 410,000 active; further: nearly all actives have a fitted effect of over 55% in size
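Inverse agonists were sought by their lowering of basal cAMP reporter luciferase output in HEK293 cells stably carrying constitutively active human GLP-1R, after 24 h compound treatment.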
ClpP mod: qHTS Assay for Activators of ClpP. ATP-dependent Clp protease proteolytic subunit (Bacillus subtilis (strain 168)), P80244. purified B. subtilis ClpP, FRET peptide cleavage, 20 min. Potency, µM (highest dose often 57.5 µM). 1.9% of 340,000 active. AID 651965, 2013; active means well fitted falling curve with a large enough effect; inconclusive means small, poorly fitted or top-dose-only effect; inactive means no such curve, though single readings can be large or run the other way; further: the source files actives as falling curves though it sought activators and does not explain the sign; nearly all actives have a fitted effect of over 65% in size
Target sequence (P80244 whole entry, looked up): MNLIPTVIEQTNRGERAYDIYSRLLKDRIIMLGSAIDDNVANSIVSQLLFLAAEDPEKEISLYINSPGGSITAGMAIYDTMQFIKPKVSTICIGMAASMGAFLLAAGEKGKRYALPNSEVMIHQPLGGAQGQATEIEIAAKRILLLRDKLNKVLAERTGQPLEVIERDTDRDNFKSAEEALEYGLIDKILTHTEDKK
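FRET quenching reversal measured ClpP activation: 10 microg/mL B. subtilis ClpP at pH 8 with the FRET-FV decapeptide, read at 430 nm after 320 nm excitation. The 20-min minus 0-min signal was scaled between DMSO/no-enzyme wells and ADEP (5.8 microM final).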
Large screens that a line does not name were inactive. Unless noted, the call rests on the fitted dose curve; in most records, active means well fitted curve in the direction sought with a large enough effect; inconclusive means small, poorly fitted or top-dose-only effect, or another doubt; inactive means no such curve, though single readings can be large; an effect the other way counts as inactive or inconclusive.

O=C(/C=C/c1ccccc1)CC(O)(c1ccccc1)C(F)(F)C(F)F (stereo not given)	GLP1R inv ag inconclusive
CCOc1ccc(C(=O)NCC(c2ccc(Cl)cc2)N2CCCCC2)cc1 (stereo not given)	GLP1R inv ag inconclusive (no result: GLP-1R agonist, DRD3 antagonist)
O=C(CN1C2CCCC1CC(NC(=O)c1ccccc1)C2)Nc1ccccc1 (stereo not given)	GLP1R inv ag inconclusive (no result: ClpP mod)
CC1(Oc2ccc(Cl)cc2)CCN(Cc2ccc(-c3ccccn3)cc2)C1 (stereo not given)	DRD3 antagonist -121
C[C@H](c1ccccc1)N1C[C@@H](COCc2ccccc2)Oc2cc(N3CCC[C@H]3CO)ccc2S1(=O)=O	GLP1R inv ag inconclusive
CCOC(=O)c1cc(-c2ccc(Cl)cc2)nc2c1c(C)nn2CCC#N	GLP1R inv ag inconclusive, ClpP mod 35µM
Cn1cccc1/C=N/n1c(-c2ccccc2)n[nH]c1=S	DRD3 antagonist -98
CC(NS(=O)(=O)c1ccc2c(c1)CCN2C(=O)CCCC(=O)O)c1ccccc1 (stereo not given)	none (no result: DRD3 antagonist)
CCOc1cc2c(C#N)c(N3CCNCC3)nc(N)c2c(N)n1	ClpP mod 35.5µM
COc1ccc2[nH]c(=O)c(CN(CCc3ccccc3)Cc3nnnn3CC3CCCO3)cc2c1 (stereo not given)	ClpP mod 25µM
CCc1nn(Cc2cccc(F)c2)c(=O)c2cc3cc(C)ccc3n12	none (no result: GLP-1R agonist, DRD3 antagonist)
CCOC(=O)/C=C/[C@H]1Cc2ccccc2CO1	none
Clc1ccc(-c2nc3ccccn3c2CN2CCCCC2)cc1	GLP1R cytotox inconclusive, GLP1R inv ag 10µM, ClpP mod inconclusive
O=C(O)c1ccccc1C1=Nc2ccc(O)cc2Oc2cc(O)ccc21	ClpP mod 14µM
O=S(=O)(Nc1cccnc1)c1ccc(Cl)c(C(F)(F)F)c1	DRD3 antagonist -51
COc1cccc(-n2c(SCc3ccc(F)cc3)nc3c([nH]c4ccccc43)c2=O)c1	GLP1R inv ag 8.9µM (no result: DRD3 antagonist)
O=C1NC[C@H](CCCCN2C[C@H](Cc3ccc(O)cc3)N(Cc3ccccc3)C(=O)C2=O)N(CCc2ccc(O)cc2)C1=O	D3 ag 37
Cc1nn(CCC#N)c2nc(-c3ccccc3)cc(C(F)(F)F)c12	GLP1R inv ag inconclusive, ClpP mod 32µM
Cc1ccccc1CN1CCN(Cc2ccc3cccc(F)c3n2)CC1CCO (stereo not given)	DRD3 antagonist inconclusive, GLP1R inv ag inconclusive (no result: ClpP mod)
COC(=O)c1cc(NC(=O)c2cc(-c3ccccc3Cl)oc2C(F)(F)F)ccc1N1CCOCC1	GLP1R inv ag 4µM
CCCCOc1ccc(S(=O)(=O)NC(=O)C2(C)CCN2C(=O)c2c(C)noc2C)cc1 (stereo not given)	none
CCC(c1nnnn1Cc1cccs1)N1CCN(C2CCCC2)CC1 (stereo not given)	DRD3 antagonist -63
CCCC(c1nnnn1Cc1cccs1)N1CCN(C2CCCC2)CC1 (stereo not given)	none
O=C1C(=O)N(C2CCNCC2)CCN1Cc1ccccc1	none (no result: GLP-1R agonist, DRD3 antagonist)
CCc1ccc2[nH]c3nc(SCC(=O)NNC(=O)c4ccc(C(C)(C)C)cc4)nnc3c2c1	D3 ag 39
Fc1ccc(CN2CCCCCCC2)cc1	none
CCCn1c2ccccc2c2cnn(CC(=O)N3CCN(c4ccccc4)CC3)c(=O)c21	none (no result: GLP-1R agonist, DRD3 antagonist)
COc1ccc(CCNc2ncnc3c2cnn3-c2ccc(C)c(Cl)c2)cc1	D3 ag 30 (no result: GLP-1R agonist, DRD3 antagonist)
Cc1cc(C)nc(N2CCC(C(=O)N3CCN(c4cc(Cl)ccc4C)CC3)CC2)n1	D3 ag 65, GLP1R inv ag inconclusive
Cc1cccc(-c2ocnc2C(=O)Nc2ccccc2C(=O)N2CCCC2)c1	none (no result: ClpP mod)
COc1ccc(NC(=O)C2CCN(C(=O)c3ccccc3)CC2)cc1OC	none
O=C1c2ccccc2NC(c2ccc(F)cc2)N1Cc1ccco1 (stereo not given)	GLP1R inv ag inconclusive, ClpP mod inconclusive
Cc1ccccc1OCc1nc(-c2ccc(NC(=O)c3ccco3)cc2)no1	GLP1R cytotox inconclusive, GLP1R inv ag inconclusive, ClpP mod 28µM
